Sampled rows, rich in hits. Any-hit rate of the full collection: about 7.1%.
PINK1 modulator: changes PINK1 expression | AID 624263 | PINK1 immunofluorescence, high-content cytometry, 24 h | hit rate 0.2% among 410,000 | Potency, µM (top dose mostly 76.6 µM), without a hit: at the top dose activation (PINK1 increase), most hits filed as activators; active means well fitted activation curve with a large enough effect; inconclusive means small, poorly fitted or top-dose-only effect; cell line not stated here; further: potency means the concentration at half of the fitted maximal effect; % of control where 0% means no effect; nearly all actives have a fitted effect of over 65% in size
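Stable cell line, 250 cells/well, 12 h attachment; compounds pinned at 5 concentrations, 24 h; CCCP control. Fixed with nuclear dye, primary antibodies 12 h at 10 degrees C, secondary plus cell stain; laser-scanning cytometer read.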
MCF10A rereplic: inducers of DNA re-replication in MCF 10A breast cells; MCF 10A DNA re-replication, Hoechst nuclear intensity, 48 h; Potency, µM (doses to about 46.1 µM), for the others: at the top dose activity, positive = re-replication, usual class: activators; hit rate 2.9% among 350,000; AID 624296; further: potency means the concentration at half of the fitted maximal effect; % of control where 0% means no effect; nearly all actives have a fitted effect of over 50% in size
IL-1B inflam inh: blocks inflammasome-driven IL-1 beta release; THP-1 LPS/ATP IL-1B secretion, AlphaLISA, 16 h; hits give low values; activity change, % at 57.5 µM; hit rate 4.7% among 360,000; in the data active means activity change below about -50%; inconclusive means mostly about -30% to -49%; further: on the % scale 0 is the no-effect control and ±100 the full control effect
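Secreted IL-1B measured by AlphaLISA bead assay after 16 h compound exposure of THP-1 cells; compounds (final up to 57.5 uM) added 1 h before LPS (250 ng/mL) and ATP (1.25 mM) stimulation; lower signal means less secretion.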
ATXN viability: reduces viability in counter-screen for ATXN expression inhibitors. S2 cells (HEK-293 line with an ATXN2-luciferase reporter) viability, CellTiter-Fluor protease fluorescence, 24 h. hit rate 0.49% among 400,000. Potency, µM (highest dose often 56.7 µM), most hits filed as cytotoxic; further: potency means the concentration at half of the fitted maximal effect; nearly all actives have a fitted effect of over 40% in size
SW480 rerep: DNA re-replication induction in SW480 cells; SW480 DNA re-replication, Hoechst DNA content imaging, 48 h; Potency, µM (titrated, usually from 46.1 µM), for inactives: at the top dose re-replication activation, most hits filed as activators; hit rate 1.8% among 340,000; AID 624297; further: potency means the concentration at half of the fitted maximal effect; % of control where 0% means no effect; nearly all actives have a fitted effect of over 55% in size
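250 cells/well; 23 nL cpd via pin tool; 48 hr, 37 C, 5% CO2; Hoechst 40 min; imager read of total nuclear intensity, ex 405/em 500-530 nm.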
ATXN2 expr inh: ATXN2 expression inhibition. HEK-293 ATXN2-luciferase reporter, luminescence, 24 h. Potency, µM (series often up to 57 µM), for inactives: at the highest dose activity change, negative = inhibition, actives largely listed as inhibitors. hit rate 0.72% among 360,000. AID 1745845; further: potency means the concentration at half of the fitted maximal effect; on the % scale 0 is the no-effect control and ±100 the full control effect; nearly all actives have a fitted effect of over 55% in size
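ATXN2-luciferase reporter cells (luciferase flanked by upstream and downstream ATXN2 gene portions) were treated 24 h at 37 °C with compounds at up to 57 uM. SteadyGlo luminescence gave expression; GF-AFC fluorescence gave viability.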
Starred values were filed as active, the others as inactive; i = inactive; ? = inconclusive; . = not tested or not shown; ! = repeats disagree; [ ] = another dose, or the depositor's remark. Unless noted, the call rests on the fitted dose curve; in most records, active means well fitted curve in the direction sought with a large enough effect; inconclusive means small, poorly fitted or top-dose-only effect, or another doubt; inactive means no such curve, though single readings can be large; an effect the other way counts as inactive or inconclusive.

SMILES | PINK1 modulator | MCF10A rereplic | IL-1B inflam inh | ATXN viability | SW480 rerep | ATXN2 expr inh
CCn1c(SCc2ccccc2C)nc(=O)c2c(C(=O)OC)cc(C3CC3)nc21 | 0% | . | . | . | . | .
CNC(=S)N/N=C1\CC(c2ccccc2)Oc2ccccc21 (centres undefined) | -1% | 17% | 25 | i | 1% | 2%
CC(C)OC(=O)Nc1ccc2nc(-c3cscn3)[nH]c2c1 | . | 9.4µM* | . | . | 5.3µM* | .
Cc1ccc(S(=O)(=O)Nc2ccc3c4c(cccc24)CC3)c(C)c1 | 10% | ? | 45 | i | ? | -29%
Cc1ccc2nc(-c3ccc(NS(=O)(=O)c4ccccc4)cc3)sc2c1 | 8% | ? | -15 | i | 8% | 13%
CCCCCN(C(=O)CCC(=O)OCC(=O)c1ccc(C(C)CC)cc1)c1c(N)n(CCCC)c(=O)[nH]c1=O (centres undefined) | 10% | ? | -68* | i | 3% | -15%
COc1cc(O)c(C(CCN2CCCCC2)c2ccc3c(c2)OCO3)c(OC)c1 (centres undefined) | 5% | 9% | -81* | ? | -9% | ?
CCCn1c2ccc(C)cc2c2nnc(SCCN3CCCCC3)nc21 | 1% | ? | -66* | ? | ? | -11%
Oc1oc(-c2ccccc2)nc1C=Nc1ccccc1 | -5%[38.3 µM] | -5% | -55* | i | 0% | 51%
CC(=O)Oc1c(I)cc(I)cc1C(=O)Nc1ccc(Cl)cc1 | ? | 7.3µM* | -87* | ? | ? | ?
CCc1cc(=O)oc2cc3occ(C)c3cc12 | -1% | 0% | -3 | i | 4% | 4%
COc1cc2nc(N3CCCC(O)C3)c(CNCc3ccccc3C(F)(F)F)cc2c(OC)c1OC (centres undefined) | 0% | . | . | i | . | .
Cc1ccc2cc(C#N)c(NCc3ccccc3)nc2c1 | 7% | 9.2µM* | 0 | . | ? | .
CCCN(CC(=O)Nc1ccccc1C)C(=O)CCl | -1% | ? | -95* | ? | 20% | ?
COc1ccc(NS(=O)(=O)c2cccc(C(=O)NCc3ccccc3CN3CCOCC3)c2)cc1 | 1% | ? | -11 | i | ? | -34%
CC(=O)NC(CC(=O)N(C)C1CCCCC1)c1ccccc1 (centres undefined) | -1% | -6% | 39 | i | -10% | 2%
Cc1c2c(n3c(nc4ccccc43)c1C#N)N(CCN(C)C)CC2 | -1% | 16µM* | -23 | . | 9.2µM* | -29%[11.3 µM]
O=C(CCC(=O)c1ccc(Oc2ccccc2)cc1)Nc1cccc(Cl)c1 | 6% | 8% | 0 | i | -2% | -24%
c1cc(SC2CCCCC2)cc(-c2nc3cnccn3c2NC2CCCCC2)c1 | 7% | 5.8µM* | -66* | . | 3.3µM* | ?
Cc1ccc(C)c(C(=O)NC2CC(C)(C)NC(C)(C)C2)c1 | 1% | 0% | 16 | i | -5% | 3%
CN(C)CCC(=O)c1ccc(F)cc1 | 1% | ? | -12 | i | ? | 10%
Cc1ccc(C(=O)NCC(c2ccc3c(c2)OCO3)N2CCOCC2)cc1 (centres undefined) | 2% | . | . | i | . | 4%
CCCCCCCCCCCNC(=O)c1ccoc1C | 2% | 26µM* | 0 | i | -3% | -5%
O=C(COC(=O)/C=C/c1cccc(C(F)(F)F)c1)NCc1ccco1 | 4% | 1% | -5 | i | -90% | 3%
C(=C/c1nccc2c1[nH]c1ccccc12)/c1ccc2c(c1)OCO2 | 3% | ? | -2 | . | 21µM* | 1%
SMILES | PINK1 modulator | MCF10A rereplic | IL-1B inflam inh | ATXN viability | SW480 rerep | ATXN2 expr inh
Cc1ccc(C(=O)/C=C/c2ccccc2)o1 | -4% | ? | ? | i | 5% | 8%
COc1ccccc1Nc1c2ccccc2nc2ccccc12 | ? | ? | -93* | . | ? | -15%
O=c1[nH]c(C2CCN(S(=O)(=O)c3ccc(C(F)(F)F)cc3)CC2)nc2c1nnn2Cc1ccccc1 | 10% | -1% | -71* | i | -8% | ?
Cc1cc(C(=O)C(C)OC(=O)c2ccc(NC(=O)CC#N)cc2)c(C)n1-c1ccccc1 (centres undefined) | 1% | ? | -56* | i | 3.3µM* | ?
Cc1ccc(C2CC(c3ccccc3)=NN2C(=S)Nc2ccccc2)o1 (centres undefined) | 9% | 5.2µM* | -9 | i | 12µM* | 1%
O=C(Nc1ccc(OC(F)(F)F)cc1)c1sccc1NCc1ccnc2ccccc12 | . | . | . | . | . | 78%
Cc1[nH]nc2c1C(C(C)c1ccccc1)C(C#N)=C(N)O2 (centres undefined) | 0% | 9% | -86* | i | -2% | -10%[11.3 µM]
Cc1nc(-c2ccccc2)nc2[nH]c(C(C)C)cc(=O)c12 | -1%[38.3 µM] | 9.2µM* | -18 | i | 4% | -2%
COc1cc2sc(-c3ccccc3OC)c(-c3ccc(OCCN4CCCCC4)cc3)c2cc1OC | -1% | ? | -4 | 25µM* | -4% | ?
CCOc1ncccc1C(=O)N1CCN(S(=O)(=O)c2cccs2)CC1 | 2% | 9% | -7 | i | -10% | .
CC[C@]12c3[nH]c4cc(-c5ccco5)ccc4c3CCN1C(=O)[C@@H](CC(=O)NCc1cccc(C(F)(F)F)c1)C[C@@H]2C(=O)N1CCN(C(=O)c2ccco2)CC1 | 1% | 19% | -51* | ? | -4%[9.22 µM] | ?
O=C(O)CCc1ccc(-c2ccc(Cl)cc2)n1-c1cccc(C(F)(F)F)c1 | 2% | . | . | i | . | 1%
O=C(CSc1nnc(Cc2cccs2)n1Cc1ccco1)Nc1cccc(Cl)c1 | -8%[38.3 µM] | 6.5µM* | -9 | i | -2% | -10%
COCc1cc(C)nc(SCC(=O)Nc2ccccc2N2CCOCC2)c1C#N | -1% | 21µM* | 11 | i | ? | -6%
CC(C)Oc1ccc(-c2nc(NCC3CCCO3)c3ccccc3n2)cc1 (centres undefined) | ? | ? | -79* | i | ? | 2%
OCCN1C[C@H](O)[C@@H](O)[C@H](O)[C@@H]1CO | . | . | . | . | . | 12%
CCOc1ccc(CCN2C(=S)N([C@@H](Cc3ccc(O)cc3)CN3CCCC3CN3C(=S)NC[C@@H]3Cc3ccc(O)cc3)C[C@@H]2CC(C)C)cc1 (some centres undefined) | 3% | ? | -69* | i | -2% | ?
CCCn1c(SCC(=O)N(C)C2CCS(=O)(=O)C2)nc2sc3c(c2c1=O)CCC3 (centres undefined) | 2% | 11% | -8 | ? | 18µM* | -16%
CC(=O)N1CCN(c2ccc(NCc3cccc4ccccc34)cc2)CC1 | 1% | ? | -76* | i | 7% | -35%
CN(C)C(CN1C(=O)C2CC=CCC2C1=O)c1cn(C)c2ccccc12 (centres undefined) | -2% | -1% | 11 | i | 4.1µM* | -13%
N=C(N)SCc1ccccc1Cl | 7% | ? | -80* | i | ? | 3%
CC(=O)Nc1ccc(SC[C@H](Cc2ccccc2)N2CC[C@@H](C(C)(C)C)CCC2=O)cc1 | 20% | ? | -59* | 32µM* | -1% | ?
O=C(Nc1nnc(-c2ccccc2Cl)o1)c1nc2ccccc2s1 | 3% | ? | 33 | ? | 3% | -18%
